# From PubChem BioAssay AID1159580 (chemical genetic matrix, 2015)
# Where “and” joins values, the source holds several entries; their conditions need not be identical. Equal values may be shown once. The whole screen tested about 5,500 compounds, of which about 2,000 (36%) were called active. About 18% were inconclusive and are not listed. The list shows a part of the results. A number with no mark means an inactive call. Cut-off read from the data, not from the text of the source: active = normalized growth mostly below about 0.91 (no sharp cut-off); inconclusive = no clear call, values can overlap the other calls; inactive = mostly above about 0.92.
# Experiment: chemical genetic growth profiling, strain panel (AID 1159580);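 note: tested at 20 µM; growth read once vehicle control cultures reached saturation at 30 °C; 1 = growth at the plate median or of vehicle wells; lower values mean less growth of the strain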
# Details: growth OD
structure (smiles),measurement,setting,value
C=CCc1ccc(OC(=O)c2ccccc2)c(OC)c1,normalized growth,"S. cerevisiae deletion strains, locus YBR021W, strain FUR4, active compounds read low",1
same,normalized growth,"S. cerevisiae deletion strains, locus YBR229C, strain ROT2, active compounds read low",0.99
same,normalized growth,"S. cerevisiae deletion strains, locus YCL029C, strain bik1, active compounds read low",0.973
same,normalized growth,"S. cerevisiae deletion strains, locus YDL035C, strain GPR1, active compounds read low",0.916
same,normalized growth,"S. cerevisiae deletion strains, locus YDL074C, strain BRE1, active compounds read low",0.923
same,normalized growth,"S. cerevisiae deletion strains, locus YDL101C, strain DUN1, active compounds read low",0.974
same,normalized growth,"S. cerevisiae deletion strains, locus YDL134C, strain PPH21, active compounds read low",0.95
same,normalized growth,"S. cerevisiae deletion strains, locus YDL185W, strain tfp1, active compounds read low",0.998
same,normalized growth,"S. cerevisiae deletion strains, locus YDL192W, strain arf1, active compounds read low",0.928
same,normalized growth,"S. cerevisiae deletion strains, locus YDR101C, strain arx1, active compounds read low",0.919
same,normalized growth,"S. cerevisiae deletion strains, locus YDR150W, strain NUM1, active compounds read low",0.997
same,normalized growth,"S. cerevisiae deletion strains, locus YDR162C, strain NBP2, active compounds read low",0.947
same,normalized growth,"S. cerevisiae deletion strains, locus YDR318W, strain mcm21, active compounds read low",0.939
same,normalized growth,"S. cerevisiae deletion strains, locus YDR388W, active compounds read low",0.979
same,normalized growth,"S. cerevisiae deletion strains, locus YDR502C, strain sam2, active compounds read low",0.944
same,normalized growth,"S. cerevisiae deletion strains, locus YER110C, active compounds read low",1.03
same,normalized growth,"S. cerevisiae deletion strains, locus YER155C, strain BEM2, active compounds read low",0.969
same,normalized growth,"S. cerevisiae deletion strains, locus YER167W, strain BCK2, active compounds read low",0.939
same,normalized growth,"S. cerevisiae deletion strains, locus YGL078C, strain dbp3, active compounds read low",0.956
same,normalized growth,"S. cerevisiae deletion strains, locus YGL086W, strain mad1, active compounds read low",0.933
same,normalized growth,"S. cerevisiae deletion strains, locus YGL248W, strain PDE1, active compounds read low",0.971
same,normalized growth,"S. cerevisiae deletion strains, locus YGR078C, strain PAC10, active compounds read low",0.974
same,normalized growth,"S. cerevisiae deletion strains, locus YGR135W, strain pre9, active compounds read low",0.965
same,normalized growth,"S. cerevisiae deletion strains, locus YGR252W, strain gcn5, active compounds read low",0.993
same,normalized growth,"S. cerevisiae deletion strains, locus YHR030C, strain SLT2, active compounds read low",1 and 0.914
same,normalized growth,"S. cerevisiae deletion strains, locus YHR079C, strain IRE1 (second series), active compounds read low",0.988
same,normalized growth,"S. cerevisiae deletion strains, locus YHR079C, strain IRE1, active compounds read low",0.931
same,normalized growth,"S. cerevisiae deletion strains, locus YHR094C, strain hxt1, active compounds read low",0.988
same,normalized growth,"S. cerevisiae deletion strains, locus YHR129C, strain ARP1, active compounds read low",0.985
same,normalized growth,"S. cerevisiae deletion strains, locus YHR200W, strain rpn10, active compounds read low",0.952
same,normalized growth,"S. cerevisiae deletion strains, locus YIL066C, strain RNR3, active compounds read low",0.973
same,normalized growth,"S. cerevisiae deletion strains, locus YIL073C, strain SPO22, active compounds read low",1.08
same,normalized growth,"S. cerevisiae deletion strains, locus YIL125W, strain kgd1, active compounds read low",0.966
same,normalized growth,"S. cerevisiae deletion strains, locus YIR030C, strain dcg1, active compounds read low",0.983
same,normalized growth,"S. cerevisiae deletion strains, locus YJL095W, strain BCK1, active compounds read low",0.918 and 0.973
same,normalized growth,"S. cerevisiae deletion strains, locus YJL134W, strain LCB3, active compounds read low",1
same,normalized growth,"S. cerevisiae deletion strains, locus YJL168C, strain set2, active compounds read low",1
same,normalized growth,"S. cerevisiae deletion strains, locus YJL187C, strain SWE1 (second series), active compounds read low",0.954
same,normalized growth,"S. cerevisiae deletion strains, locus YJR043C, strain POL32, active compounds read low",0.936
same,normalized growth,"S. cerevisiae deletion strains, locus YJR066W, strain TOR1, active compounds read low",0.954
same,normalized growth,"S. cerevisiae deletion strains, locus YKL009W, strain mrt4, active compounds read low",0.925
same,normalized growth,"S. cerevisiae deletion strains, locus YKL068W, active compounds read low",0.979
same,normalized growth,"S. cerevisiae deletion strains, locus YKL085W, strain MDH1 (second series), active compounds read low",0.981
same,normalized growth,"S. cerevisiae deletion strains, locus YKL085W, strain MDH1, active compounds read low",0.981
same,normalized growth,"S. cerevisiae deletion strains, locus YKR001C, strain vps1, active compounds read low",0.908
same,normalized growth,"S. cerevisiae deletion strains, locus YLR039C, strain RIC1, active compounds read low",0.958
same,normalized growth,"S. cerevisiae deletion strains, locus YLR058C, strain SHM2, active compounds read low",0.952
same,normalized growth,"S. cerevisiae deletion strains, locus YLR102C, strain apc9, active compounds read low",0.996
same,normalized growth,"S. cerevisiae deletion strains, locus YLR113W, strain HOG1, active compounds read low",0.841 (active)
same,normalized growth,"S. cerevisiae deletion strains, locus YLR268W, strain sec22, active compounds read low",0.965
same,normalized growth,"S. cerevisiae deletion strains, locus YLR330W, strain CHS5, active compounds read low",0.983
same,normalized growth,"S. cerevisiae deletion strains, locus YLR371W, strain rom2, active compounds read low",0.985
same,normalized growth,"S. cerevisiae deletion strains, locus YLR418C, strain cdc73, active compounds read low",0.935
same,normalized growth,"S. cerevisiae deletion strains, locus YML016C, strain PPZ1, active compounds read low",1
same,normalized growth,"S. cerevisiae deletion strains, locus YML032C, strain rad52, active compounds read low",0.926
same,normalized growth,"S. cerevisiae deletion strains, locus YML124C, strain tub3, active compounds read low",0.977
same,normalized growth,"S. cerevisiae deletion strains, locus YMR078C, strain ctf18, active compounds read low",0.978
same,normalized growth,"S. cerevisiae deletion strains, locus YMR223W, strain ubp8, active compounds read low",0.967
same,normalized growth,"S. cerevisiae deletion strains, locus YMR263W, strain SAP30, active compounds read low",0.998
same,normalized growth,"S. cerevisiae deletion strains, locus YMR307W, strain GAS1, active compounds read low",1.2
same,normalized growth,"S. cerevisiae deletion strains, locus YNL067W, strain RPL9B, active compounds read low",0.969
same,normalized growth,"S. cerevisiae deletion strains, locus YNL128W, strain TEP1, active compounds read low",0.992
same,normalized growth,"S. cerevisiae deletion strains, locus YNL153C, strain GIM3, active compounds read low",1.02
same,normalized growth,"S. cerevisiae deletion strains, locus YNL183C, strain NPR1, active compounds read low",0.933
same,normalized growth,"S. cerevisiae deletion strains, locus YNL233W, strain BNI4, active compounds read low",0.979
same,normalized growth,"S. cerevisiae deletion strains, locus YNL250W, strain rad50, active compounds read low",1.03
same,normalized growth,"S. cerevisiae deletion strains, locus YNL271C, strain bni1, active compounds read low",0.994
same,normalized growth,"S. cerevisiae deletion strains, locus YNL298W, strain CLA4, active compounds read low",0.95
same,normalized growth,"S. cerevisiae deletion strains, locus YNL307C, strain MCK1, active compounds read low",0.961
same,normalized growth,"S. cerevisiae deletion strains, locus YNR052C, strain pop2, active compounds read low",0.998
same,normalized growth,"S. cerevisiae deletion strains, locus YOL006C, strain TOP1, active compounds read low",0.779
same,normalized growth,"S. cerevisiae deletion strains, locus YOL012C, strain htz1",1.51
same,normalized growth,"S. cerevisiae deletion strains, locus YOL147C, strain pex11, active compounds read low",0.964
same,normalized growth,"S. cerevisiae deletion strains, locus YOR061W, strain CKA2, active compounds read low",0.986
same,normalized growth,"S. cerevisiae deletion strains, locus YOR069W, strain VPS5, active compounds read low",0.994
same,normalized growth,"S. cerevisiae deletion strains, locus YOR136W, strain idh2, active compounds read low",0.977
same,normalized growth,"S. cerevisiae deletion strains, locus YOR144C, strain elg1, active compounds read low",0.981
same,normalized growth,"S. cerevisiae deletion strains, locus YOR184W, strain ser1, active compounds read low",0.571 (active)
same,normalized growth,"S. cerevisiae deletion strains, locus YOR231W, strain MKK1, active compounds read low",0.915
same,normalized growth,"S. cerevisiae deletion strains, locus YOR316C, strain cot1, active compounds read low",0.985
same,normalized growth,"S. cerevisiae deletion strains, locus YPL256C, strain CLN2, active compounds read low",0.925
same,normalized growth,"S. cerevisiae deletion strains, locus YPR119W, strain clb2, active compounds read low",0.971
same,normalized growth,"S. cerevisiae deletion strains, locus YPR141C, strain kar3, active compounds read low",0.991
same,normalized growth,"S. cerevisiae deletion strains, locus YPR163C, strain tif3, active compounds read low",0.943
same,normalized growth,"S. cerevisiae deletion strains, locus YPR167C, strain met16, active compounds read low",0.943
same,normalized growth,"S. cerevisiae deletion strains, strain wtn01, active compounds read low",0.906
same,normalized growth,"S. cerevisiae strains, strain wild type, active compounds read low",0.93
